Assay outcomes as filed in PubChem.
This is a sample that favours compounds with a hit; in the whole collection about 8.2% have one here.
MCF10A rerep: induces DNA re-replication in MCF 10a normal breast cells; Potency, µM (highest dose often 46.1 µM), for inactives: top-dose activity, positive = re-replication, actives largely listed as activators; hit rate 2.9% among 350,000; MCF 10A DNA re-replication, Hoechst nuclear intensity, 48 h; AID 624296; note: % of control where 0% means no effect; nearly all actives have a fitted effect of over 50% in size
KB-3-1 cytotox: KB-3-1 parental cell cytotoxicity | AID 1347075 | KB-3-1 viability, CellTiter-Glo ATP luminescence, 72 h | Potency, µM (highest dose often 46.1 µM), hits mostly cytotoxic | hit rate 1.4% among 400,000; note: % is set by controls: 0 for no effect and ±100 for the full control effect; nearly all actives have a fitted effect of over 60% in size
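KB-3-1 parental drug-naive adenocarcinoma cells in DMEM/10% FBS, incubated 72 h at 37 C with pin-transferred compounds across a concentration series. Viability by CellTiter-Glo luminescence; concentration-response curves fitted after normalization.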
ELG1 repair inh: ELG1-dependent DNA repair inhibition; HEK293T ELG1-luciferase reporter, luminescence, 16 h; DNA damage induced by 5-fluorouridine; Potency, µM (titrated, usually from 46.1 µM), for the others: top-dose activity change, negative = inhibition, most hits filed as inhibitors; hit rate 2.3% among 330,000; AID 504467; note: % is set by controls: 0 for no effect and ±100 for the full control effect; nearly all actives have a fitted effect of over 55% in size
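Step one: seed 2,000 cells per well. Step two: pin-transfer compound or DMSO alongside 5-fluorouridine. Step three: incubate 16 hr, 37 °C, 5% CO2. Step four: add ONE-Glo, wait 30 min, read luminescence.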
SW480 rerep: DNA re-replication induction in SW480 cells; SW480 DNA re-replication, Hoechst DNA content imaging, 48 h; Potency, µM (doses to about 46.1 µM), for the others: at the top dose re-replication activation, hits mostly activators; hit rate 1.8% among 340,000; AID 624297; note: % of control where 0% means no effect; nearly all actives have a fitted effect of over 55% in size
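Treated cells incubate 48 hr (37 C, 5% CO2), are stained 40 min with Hoechst, and nuclear fluorescence is enumerated; a rise in nuclei with high DNA signal marks re-replication.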
KB-V1 cytotox: kills drug-selected multidrug resistant KB-V1 cells. KB-V1 MDR cells viability, CellTiter-Glo, 72 h. Potency, µM (titrated, usually from 46.1 µM), usual class: cytotoxic. hit rate 3.4% among 400,000. AID 1347076; note: % is set by controls: 0 for no effect and ±100 for the full control effect; nearly all actives have a fitted effect of over 60% in size
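Luminescent ATP read-out (CellTiter-Glo, 10 min) measures survival of drug-selected KB-V1 MDR cells after 72 h, 37 degrees C compound exposure. Medium: phenol-red-free DMEM, 10% FBS. Values from fitted concentration-response curves.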
An asterisk follows results filed as active; i = inactive; ? = inconclusive; . = not tested or not shown. Calls come from the whole dose curve; as a rule, active = well fitted curve in the direction sought with a large enough effect; inconclusive = small, poorly fitted or top-dose-only effect, or another doubt; inactive = no such curve, though single readings can be large; an effect the other way counts as inactive or inconclusive. Potency is the fitted concentration of half-maximal effect.

SMILES | MCF10A rerep | KB-3-1 cytotox | ELG1 repair inh | SW480 rerep | KB-V1 cytotox
CCOC(=O)c1c(C)[nH]c(C)c1S(=O)(=O)N1CCC(C(=O)NCc2cccc(C)c2)CC1 | . | i | . | . | ?
CC(C)n1cc(CN2CCC(C(=O)Nc3cccc(-c4cccc(Cl)c4)c3)CC2)cn1 | 18µM* | ? | 1% | 3.3µM* | ?
CCNC(=S)N/N=C/c1ccc(OCCOc2ccccc2C)cc1 | ? | i | 19% | 7% | i
Cc1ccccc1OCC(=O)NNC(=O)Nc1ccccc1 | -2% | i | -12% | -2% | i
CCOc1cc(CNc2ccc(O)cc2)cc(Cl)c1OCc1ccccc1 | . | i | . | . | i
COc1ccccc1N1CCN(C(c2ccccc2Cl)c2nnnn2C(C)(C)C)CC1 (stereo unspecified) | 27% | ? | . | ? | ?
Cc1cccc(N=C2NC(=O)/C(=C/c3cccs3)S2)c1 | ? | i | ? | 0% | i
CCCc1nc2ccc(Br)cn2c1Cc1cccc(Cl)c1 | . | i | . | . | i
COc1ccc(N(CC(=O)NCCSc2ccccc2)S(=O)(=O)c2ccccc2)c(OC)c1 | ? | i | 21µM* | ? | ?
C#CCN1CCc2onc(-c3ccc(Br)cc3)c2C1=O | . | ? | . | . | 18µM*
C#CC1(O)CCC2C3CCc4cc(O)cc(C)c4C3CCC21C (stereo unspecified) | ? | . | . | 0% | .
COc1ccc(-n2c(=S)[nH]c3cc(C(=O)NCc4cccnc4)ccc3c2=O)cc1 | 2% | i | -12% | ? | i
COc1cc(-c2cc(C(=O)OCC(=O)NC3CC3)c3ccccc3n2)cc(OC)c1OC | -21% | i | 12µM* | -9% | i
Cc1cc(NC(=O)CSc2nc3c(sc4ccccc43)c(=O)n2CCCN2CCOCC2)n[nH]1 | ? | 13µM* | ? | 7.3µM* | i
COc1ccc(NC(=O)CCc2nc3ccccc3c(=O)[nH]2)cc1S(=O)(=O)N1CCCCC1 | 5% | i | 26µM* | -25% | i
Cn1c(Cl)c(C(=O)Nc2ccccc2)c2ccccc21 | 3% | i | 19% | 8% | i
Cc1ccc(OCC(=O)N/N=C/c2ccc([N+](=O)[O-])o2)cc1 | -5% | i | -16% | -6% | ?
Cc1nc2ccccn2c(=O)c1CCN1CCC(C(=O)c2ccc(F)cc2)CC1 | 9% | i | -14% | -10% | i
C=CCNC(=O)C1CC1(c1ccccc1)c1ccccc1 (stereo unspecified) | 3% | i | 5% | -97% | 18µM*
Cc1cc(C(=O)COC(=O)Cc2n[nH]c(=O)c3ccccc23)c(C)n1-c1ccc2c(c1)OCO2 | 12% | i | 13µM* | -10% | ?
Cn1ccc2c(/C=C/c3ccc(F)cc3)cc3c(c21)C1CCC3O1 (stereo unspecified) | . | i | . | . | i
COc1cccc(C(=O)Nc2ccccc2N2CCN(C(=O)c3ccccc3)CC2)c1 | 18% | i | 23µM* | ? | i
N#Cc1nc(/C=C/c2ccc(F)cc2)oc1N1CCCCCC1 | . | i | . | . | i
O=C(Cc1nc2ccccc2[nH]1)N/N=C/c1ccccc1 | 12µM* | i | ? | 21µM* | i
Cc1ccc(Nc2nc(N)nc(CN3CCN(Cc4ccc5c(c4)OCO5)CC3)n2)cc1Cl | ? | 21µM* | ? | 16% | ?
SMILES | MCF10A rerep | KB-3-1 cytotox | ELG1 repair inh | SW480 rerep | KB-V1 cytotox
COc1ccc(F)cc1-c1cc(NC=O)c2ncc(-c3cccc(C(F)(F)F)c3)n2c1 | . | 23µM* | . | . | ?
Cc1ccc(N2C(=O)CSC23C(=O)Nc2ccccc23)cc1F (stereo unspecified) | . | i | . | . | i
C=C(C)c1cccc(C(C)(C)NC(=O)Nc2ccc(C(C)=O)cc2)c1 | ? | i | 10% | ? | 18µM*
CC(=O)c1ccc(NC(=O)C(C)Sc2nnc3ccccn23)cc1 (stereo unspecified) | ? | . | 27% | -4% | .
Cc1ccc(-c2cc(-c3ccccc3)nc(N/N=C/c3cccnc3)n2)cc1 | 9.2µM* | i | . | ? | ?
COc1cccc(C2C3=C(N=c4s/c(=C\c5ccc(O)cc5)c(=O)n42)c2ccccc2CC3)c1OC (stereo unspecified) | -1% | i | 15% | -10% | i
COc1cc(CNCCCN2CCOCC2)cc(Br)c1OCc1ccc(Cl)cc1 | 13µM* | ? | ? | -3% | ?
CC1CCCCN1S(=O)(=O)c1ccc(C(=O)Nc2nnc(C3CC3)o2)cc1 (stereo unspecified) | 16% | ? | -12% | ? | ?
